TDP1 cell noCPT – qHTS for Inhibitors of human tyrosyl-DNA phosphodiesterase 1 (TDP1): qHTS in cells in absence of CPT; DT40 Tdp1-/- hTDP1 cells, no CPT, ATP luminescence, 48 h; 15% of 420,000 active; AID 686978, 2013; Potency, µM (top dose mostly 46.2 µM), inactives show at the top dose activity change, negative = growth inhibition, usual class: inhibitors; note: potency is the fitted concentration of half-maximal effect; nearly all actives have a fitted effect of over 55% in size
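Compound effects on proliferation are scored in DT40 Tdp1-/-;hTDP1 cells in the absence of CPT. ATP levels (CellTiter-Glo luminescence) are recorded after a ≥48 hr, 37 °C incubation.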
IL1B secr inh – blocks inflammasome-driven IL-1 beta release | THP-1 LPS/ATP IL-1B secretion, AlphaLISA, 16 h; stronger effect = lower value | activity change, % at 57.5 µM | 4.7% of 360,000 active; in the data active = activity change below about -50%; inconclusive = mostly about -30% to -49%
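THP-1 cells pretreated 1 hr with compounds (up to 57.5 uM final), then stimulated with LPS (250 ng/mL final) plus ATP (1.25 mM final); secreted IL-1B measured by AlphaLISA after 16 hr, decreased signal indicating inhibition.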
ELG1 repair inh – inhibitors of ELG1-dependent DNA repair in HEK293T cells; 2.3% of 330,000 active; HEK293T ELG1-luciferase reporter, luminescence, 16 h; DNA damage induced by 5-fluorouridine; AID 504467; Potency, µM (titrated, usually from 46.1 µM), inactives show at the top dose activity change, negative = inhibition, hits mostly inhibitors; note: potency is the fitted concentration of half-maximal effect; nearly all actives have a fitted effect of over 55% in size
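HEK293T cells expressing luciferase-tagged ELG1 (2,000/well) received 5-Fluorouridine plus compound or DMSO for 16 hr at 37 °C. Luciferase was read by ONE-Glo luminescence after 30 min at room temperature.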
HT1080 IDH1KD tx – kills HT-1080 cells with IDH1 knockdown; HT-1080 IDH1 knockdown viability, ATP luminescence, 48 h; Potency, µM (titrated, usually from 46.1 µM), for the others: top-dose activity, negative = toxicity, hits mostly cytotoxic; 2% of 360,000 active;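 note: potency is the fitted concentration of half-maximal effect; 0% = DMSO wells and -100% = cell-free medium wells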
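Knockdown cells (IDH1KD HT-1080) received compounds 2 h after plating at 750 cells/well and were kept 48 h at 37 °C in 5% FBS RPMI. A CellTiter-Glo luminescence read gave % activity for curve fitting.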
HT1080NT lethal – kills 2HG-producing HT-1080-NT fibrosarcoma cells; HT-1080-NT fibrosarcoma viability, CellTiter-Glo ATP luminescence, 48 h; Potency, µM (top dose mostly 46.1 µM), for the others: at the top dose activity, negative = less viability, usual class: cytotoxic; 1.6% of 360,000 active; AID 686970;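 note: NT is the 2HG producing partner of a matched IDH1 knockdown line; potency is the fitted concentration of half-maximal effect; 0% = DMSO-treated cells and -100% = media-only wells without cells; nearly all actives have a fitted effect of over 55% in size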
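750 cells/well, RPMI + 5% FBS; 2 h settle, compound pin-transfer, 48 h at 37 degrees C. CellTiter-Glo 10 min RT, luminescence. Normalized to DMSO and media-only wells.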
TDP1 cell CPT – DT40-hTDP1 cell growth loss with CPT. chicken DT40 Tdp1-/-;hTDP1 cells + 20 nM CPT, ATP luminescence, 48 h. 12% of 420,000 active. Potency, µM (doses to about 46.2 µM), for the others: at the top dose activity change, negative = growth inhibition, actives largely listed as inhibitors. AID 686979; note: potency is the fitted concentration of half-maximal effect; nearly all actives have a fitted effect of over 55% in size
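Cell growth measured by CellTiter-Glo luminescence after a minimum 48 h, 37 C compound exposure with 20 nM CPT in Tdp1-knockout DT40 cells stably expressing hTDP1, seeded 400/well; qHTS titration format.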
* hit, by the source's call; u = inconclusive; x = no result shown; [ ] = dose if it differs, or a comment. In the library only some 19% were active in any assay of this set; here they are far more common. Unless noted, calls come from the whole dose curve; as a rule, active = well fitted curve in the direction sought with a large enough effect; inconclusive = small, poorly fitted or top-dose-only effect, or another doubt; inactive = no such curve, though single readings can be large; an effect the other way counts as inactive or inconclusive. Unless noted, % is set by controls: 0 for no effect and ±100 for the full control effect.

SMILES | TDP1 cell noCPT | IL1B secr inh | ELG1 repair inh | HT1080 IDH1KD tx | HT1080NT lethal | TDP1 cell CPT
Cc1c(NC(=O)c2cccc(-c3cc4ccccc4oc3=O)c2)cccc1-c1nc2ncccc2o1 | 21µM* | 31 | 13µM* | -24% | -24% | 26µM*
Cc1cc(Br)cn2c(Cc3cccc(F)c3)c(-c3ccc(C#N)cc3)nc12 | u | 0 | x | -22% | -14% | 18µM*
COc1ccc(NC(=O)CSc2ccc3nc(-c4ccccc4)cn3n2)c(OC)c1 | 9.2µM* | x | x | x | x | 12µM*
CC[C@H](C)[C@H]1CNC(=O)C(=O)N1CC1CCN(CC2CCC(C)CC2)CC1 (stereo partly specified) | -7% | 0 | x | -5% | -2% | u
Cc1cccc(N=Nc2cnc(N)s2)c1 | u | -65* | u | 0% | -2% | u
CCOC(=O)CSc1nc2c(sc3ccccc32)c(=O)n1Cc1ccc(C)cc1 | u | x | x | x | x | 21µM*
CCN(C(=O)Cn1c(=O)oc2cc(S(=O)(=O)N3CCCCC3)ccc21)c1ccccc1 | -28% | x | x | x | x | -6%
O=C(c1cc(COc2ccc(F)c(F)c2)on1)N1CCN(C2CCCCC2)C(=O)C1 | 23µM* | 5 | 11% | -1% | -10% | u
O=C(NCCc1ccc(Cl)cc1)c1nnc(Cc2ccc(Cl)cc2Cl)o1 | -18% | x | x | x | x | 2%
Cc1ccc(-n2c3c(cc(-c4nc(-c5ccc(Cl)cc5)cs4)c2=O)C(=O)CC(C)(C)C3)cc1 | -4% | x | x | x | x | -11%
COc1ccc(-c2nc(SCC(=O)NCc3ccccc3Cl)n[nH]2)cc1 | 7.3µM* | x | x | x | x | 5.8µM*
O=C(CSc1ccc(-c2cccc([N+](=O)[O-])c2)nn1)N1CCCC1 | -13% | -10 | u | 9% | 17% | 5%
COc1ccc(CN2COc3ccc4c(-c5ccc(OC)cc5)cc(=O)oc4c3C2)cc1 | 21µM* | x | x | x | x | 9.2µM*
COc1ccccc1C(=O)N(Cc1sccc1C)C1CCS(=O)(=O)C1 (stereo unspecified) | 3% | -9 | 3% | 10% | 10% | -11%
CCN(CC)S(=O)(=O)c1cccc(C(=O)NCC2CCCCC2)c1 | 21µM* | -29 | -20% | -10% | -17% | u
Cc1cccc(Nc2cc(C)c3c(O)cccc3n2)c1C | 23µM* | -101* | -10% | u | u | 21µM*
Fc1ccc(-c2ccnc3nc(N4CCOCC4)nn23)cc1 | -3% | 12 | -3% | 4% | 6% | -15%
CCn1c(SCC(=O)Nc2cc(OC)c(OC)c(OC)c2)nnc1-c1cccs1 | 21µM* | -3 | -29% | 0%[9.24 µM] | -24% | u
CCOc1ccc(-c2cc(NC(=O)c3c(F)cccc3F)c(C(=O)O)s2)cc1 | 21µM* | -12 | 0% | -18% | -7% | -25%
O=C(CSc1nc2c(c(=O)n1-c1ccccc1)SCC2)N1CCN(c2ccccc2)CC1 | u | -20 | 23µM* | 0% | -1% | 18µM*
CC(OC(=O)c1ccc(F)c(S(=O)(=O)N2CCOCC2)c1)C(=O)NC1CCCC1 (stereo unspecified) | -11% | 6 | 5% | 9% | 1% | 5%
COc1ccc(CNC(=O)CN2CCN(C(c3ccccc3)c3ccccc3)CC2)cc1 | u | -64* | -12% | -1% | -14% | 18µM*
N#CC1=C(SCc2ccccc2)NC(=O)CC1c1cccc(O)c1 (stereo unspecified) | -8% | -54* | -14% | 4% | 1% | -13%
Cc1cc(C)c2nc3s/c(=C/c4ccccc4)c(=O)n3c2c1 | x | x | 23% | x | x | x
CCn1c(-c2cccnc2Cl)nc2cc(Cl)c(Cl)cc21 | u | 5 | u | u | u | 18µM*
SMILES | TDP1 cell noCPT | IL1B secr inh | ELG1 repair inh | HT1080 IDH1KD tx | HT1080NT lethal | TDP1 cell CPT
Cc1ccc(-c2nnn(CC(=O)N3CCCc4ccccc43)n2)cc1 | -21% | 1 | 1% | -4% | 0% | u
CCC1=C(c2ccc(C)cc2)S(=O)(=O)N=C1N1CCC(C(=O)N2CCCCC2)CC1 | u | x | x | x | x | -30%
CC1=C(C(=O)Nc2ccc(C)cc2C)C(c2cccs2)n2nc(SCc3cccc(C)c3)nc2N1 (stereo unspecified) | 18µM* | x | x | x | x | 21µM*
COc1cc(CNCc2cccs2)ccc1OCc1cccs1 | u | -84* | 9% | u | 9% | -16%
COc1ccccc1CNC(=O)COC(=O)c1nccnc1N | -3% | 15 | 0% | -3% | 2% | -5%
Cc1ccc(-n2[nH]c(C)c(C=Nc3ccc4[nH]c(=O)[nH]c4c3)c2=O)cc1C | 21µM* | -18 | 27% | 23µM* | 23µM* | u
Cc1c(C(=O)NCc2cccc(C(F)(F)F)c2)sc(=O)n1Cc1cccc(F)c1 | u | -62* | x | u | u | u
COc1cc2c(cc1[N+](=O)[O-])-c1ccc([N+](=O)[O-])cc1C2=NNC(N)=S | 7.3µM* | -15 | x | 0% | 2% | u
Cc1ccc(S(=O)(=O)N2CCN(C(=O)Cn3nc(C)c([N+](=O)[O-])c3C)CC2)cc1 | -7% | -21 | -15% | 0% | -5% | -1%
CCOC(=O)N1CCN(CC(=O)Nc2nc3ccc(OC)cc3s2)CC1 | u | 19 | 15µM* | 8% | 10% | u
Cc1ccc([N+](=O)[O-])cc1Nc1nc(N2CCCC2)nc(N2CCCC2)n1 | u | 14 | 21% | -1% | 4% | u
CCN1C(=O)[C@@H]2[C@@H](c3ccc(-c4ccccc4)cc3)N3CCC[C@@]3(C(=O)OC)[C@@H]2C1=O | u | -3 | 4% | -4% | 39% | 21µM*
Cc1ccccc1NS(=O)(=O)c1ccc2[nH]cc(C(=O)N3CCCC3)c(=O)c2c1 | 9% | x | x | x | x | -3%
COCCNC(=O)Cc1c(C)c2cc3c(cc2oc1=O)OC(C)(C)CC3 | u | 54 | 12% | -11% | -2% | u

Source: PubChem BioAssay
